Assay results published in the supplement of paper PMC10037445.
Whole data set: some 2,900 compounds, median “NF-kB SEAP reporter activity, fold change vs agonist alone” near 0.99, cut for the highest 2% near 2.6. What follows is part of a selection rich in the highest values, with near analogues and random picks from the rest.

Columns and labels:
[1] = test system: RAW-Dual; assay: NF-kB SEAP reporter activity, fold change vs agonist alone; cytotoxicity flag (confluency mask): cytotoxic (confluency <70% of control); higher = enhanced NF-kB activity
How it was run: (§1)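 Reporter activity is given as fold change relative to agonist-alone wells. To measure it, 50 nL of library stock was pin-tooled onto RAW-Dual macrophages (50,000 cells/well, DMEM, 384-well plates), a PRR agonist followed 1 h later, and cells stayed at 37 °C, 5% CO2. Twenty hours on, supernatant was assayed for IRF (QuantiLuc luminescence) and NF-κB (QuantiBlue, 620 nm absorbance), and wells under 70% of agonist-control IncuCyte confluency in both mask sets were marked cytotoxic.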

[2] = test system: RAW-Dual; assay: NF-kB SEAP reporter activity, fold change vs agonist alone; higher = enhanced NF-kB activity
How it was run: as §1

[3] = test system: RAW-Dual; assay: NF-kB SEAP reporter activity, fold change vs agonist alone; cytotoxicity flag (confluency mask): not cytotoxic; higher = enhanced NF-kB activity
How it was run: as §1

[4] = agonist: ODN 1826 (TLR9) 0.5 ug/mL
[5] = agonist: Pam2CSK4 (TLR2/6) 0.1 ug/mL
[6] = agonist: Pam3CSK4 (TLR2/1) 0.1 ug/mL
[7] = library stock concentration (final ~1000-fold dilution): 10 mM, cytotoxicity flag (confluency mask): cytotoxic (confluency <70% of control), agonist: Imiquimod (TLR7) […]
[8] = library stock concentration (final ~1000-fold dilution): 10 mM, cytotoxicity flag (confluency mask): cytotoxic (confluency <70% of control), agonist: MPLA (TLR4) […]
[9] = library stock concentration (final ~1000-fold dilution): 10 mM, cytotoxicity flag (confluency mask): not cytotoxic, agonist: Imiquimod (TLR7) […]
[10] = library stock concentration (final ~1000-fold dilution): 10 mM, cytotoxicity flag (confluency mask): not cytotoxic, agonist: MPLA (TLR4) […]
[11] = library stock concentration (final ~1000-fold dilution): 2 mM, cytotoxicity flag (confluency mask): not cytotoxic, agonist: Imiquimod (TLR7) […]
[12] = library stock concentration (final ~1000-fold dilution): 2 mM, cytotoxicity flag (confluency mask): not cytotoxic, agonist: MPLA (TLR4) […]

Compound: CCCCCCOc1cc(C)c(O)c(C)c1C (library stock concentration (final ~1000-fold dilution): 10 mM)
- NF-kB SEAP reporter activity ([1]; agonist: LPS (TLR4) 0.1 ug/mL): 0.406
- NF-kB SEAP reporter activity [1, 4]: 0.234
- NF-kB SEAP reporter activity [1, 5]: 0.154
- NF-kB SEAP reporter activity [1, 6]: 0.209

Compound: CCCCCCOc1cc(C)c(O)c(C)c1C
- NF-kB SEAP reporter activity [2, 7]: 0.313
- NF-kB SEAP reporter activity [2, 8]: 1.36

Compound: Cl.Cl.c1cc(-c2cnn3cc(-c4ccc(OCCN5CCCCC5)cc4)cnc23)ccn1 (library stock concentration (final ~1000-fold dilution): 10 mM water)
- NF-kB SEAP reporter activity ([3]; agonist: LPS (TLR4) 0.1 ug/mL): 1.69
- NF-kB SEAP reporter activity [3, 4]: 0.252
- NF-kB SEAP reporter activity [3, 5]: 1.44
- NF-kB SEAP reporter activity [3, 6]: 1.92

Compound: O=C(NC(C1CC1)C(F)(F)F)c1cc(-c2cnn3cc(-c4ccc(F)cc4)cnc23)cs1 (stereo not given)
- NF-kB SEAP reporter activity [2, 9]: 1.28
- NF-kB SEAP reporter activity [2, 10]: 1.98

Compound: O=C(NC(C1CC1)C(F)(F)F)c1cc(-c2cnn3cc(-c4ccc(F)cc4)cnc23)cs1 (stereo not given) (library stock concentration (final ~1000-fold dilution): 10 mM)
- NF-kB SEAP reporter activity ([3]; agonist: LPS (TLR4) 0.1 ug/mL): 2.68
- NF-kB SEAP reporter activity [3, 4]: 1.73
- NF-kB SEAP reporter activity [3, 5]: 2.46
- NF-kB SEAP reporter activity [3, 6]: 3.14

Compound: c1cc(-c2cnn3cc(-c4ccc(OCCN5CCCCC5)cc4)cnc23)ccn1
- NF-kB SEAP reporter activity [2, 11]: 0.841
- NF-kB SEAP reporter activity [2, 12]: 1.08

Compound: Cl.Cl.c1cc(-c2cnn3cc(-c4ccc(OCCN5CCCCC5)cc4)cnc23)ccn1
- NF-kB SEAP reporter activity ([2]; library stock concentration (final ~1000-fold dilution): 10 mM water, cytotoxicity flag (confluency mask): not cytotoxic, agonist: Imiquimod (TLR7) […]): 0.944
- NF-kB SEAP reporter activity ([2]; library stock concentration (final ~1000-fold dilution): 10 mM water, cytotoxicity flag (confluency mask): not cytotoxic, agonist: MPLA (TLR4) […]): 1.2

Compound: c1cc(-c2cnn3cc(-c4ccc(OCCN5CCCCC5)cc4)cnc23)ccn1 (library stock concentration (final ~1000-fold dilution): 2 mM)
- NF-kB SEAP reporter activity ([3]; agonist: LPS (TLR4) 0.1 ug/mL): 1.38
- NF-kB SEAP reporter activity [3, 4]: 0.365
- NF-kB SEAP reporter activity [3, 5]: 1.32
- NF-kB SEAP reporter activity [3, 6]: 1.28

Compound: CCC(=C(c1ccccc1)c1ccc(OCCN(C)C)cc1)c1ccccc1 (library stock concentration (final ~1000-fold dilution): 10 mM)
- NF-kB SEAP reporter activity ([1]; agonist: LPS (TLR4) 0.1 ug/mL): 0.687
- NF-kB SEAP reporter activity [1, 4]: 0.447
- NF-kB SEAP reporter activity [1, 5]: 0.398
- NF-kB SEAP reporter activity [1, 6]: 0.525

Compound: CCC(=C(c1ccccc1)c1ccc(OCCN(C)C)cc1)c1ccccc1
- NF-kB SEAP reporter activity [2, 7]: 1.53
- NF-kB SEAP reporter activity [2, 8]: 1.52

Compound: Cc1ccccc1C(OCCN(C)C)c1ccccc1.Cl (stereo not given)
- NF-kB SEAP reporter activity [2, 9]: 1.38
- NF-kB SEAP reporter activity [2, 10]: 1.13

Compound: Cc1ccccc1C(OCCN(C)C)c1ccccc1.Cl (stereo not given) (library stock concentration (final ~1000-fold dilution): 10 mM)
- NF-kB SEAP reporter activity ([3]; agonist: LPS (TLR4) 0.1 ug/mL): 1.29
- NF-kB SEAP reporter activity [3, 4]: 0.935
- NF-kB SEAP reporter activity [3, 5]: 0.934
- NF-kB SEAP reporter activity [3, 6]: 0.932

Compound: CNc1ncc2cc(-c3cc(NC(=O)NCCC(C)(C)C)c(F)cc3C)c(C)nc2n1 (library stock concentration (final ~1000-fold dilution): 2 mM)
- NF-kB SEAP reporter activity ([3]; agonist: LPS (TLR4) 0.1 ug/mL): 1.42
- NF-kB SEAP reporter activity [3, 4]: 0.533
- NF-kB SEAP reporter activity [3, 5]: 0.218
- NF-kB SEAP reporter activity [3, 6]: 0.28

Compound: COc1cc(OC)cc(-c2cc3cnc(N)nc3nc2NC(=O)NC(C)(C)C)c1
- NF-kB SEAP reporter activity [2, 9]: 0.989
- NF-kB SEAP reporter activity [2, 10]: 1.1

Compound: CNc1ncc2cc(-c3cc(NC(=O)NCCC(C)(C)C)c(F)cc3C)c(C)nc2n1
- NF-kB SEAP reporter activity [2, 11]: 0.497
- NF-kB SEAP reporter activity [2, 12]: 0.918

Compound: CCN(CC)CCCCNc1ncc2cc(-c3cc(OC)cc(OC)c3)c(NC(=O)NC(C)(C)C)nc2n1 (library stock concentration (final ~1000-fold dilution): 10 mM)
- NF-kB SEAP reporter activity ([1]; agonist: LPS (TLR4) 0.1 ug/mL): 0.324
- NF-kB SEAP reporter activity [1, 4]: 0.891
- NF-kB SEAP reporter activity [1, 5]: 1.72
- NF-kB SEAP reporter activity [1, 6]: 1.56

Compound: CCN(CC)CCCCNc1ncc2cc(-c3cc(OC)cc(OC)c3)c(NC(=O)NC(C)(C)C)nc2n1
- NF-kB SEAP reporter activity [2, 7]: 2.8
- NF-kB SEAP reporter activity [2, 8]: 2.71

Compound: COc1cc(OC)cc(-c2cc3cnc(N)nc3nc2NC(=O)NC(C)(C)C)c1 (library stock concentration (final ~1000-fold dilution): 10 mM)
- NF-kB SEAP reporter activity ([3]; agonist: LPS (TLR4) 0.1 ug/mL): 5.36
- NF-kB SEAP reporter activity [3, 4]: 1.02
- NF-kB SEAP reporter activity [3, 5]: 0.578
- NF-kB SEAP reporter activity [3, 6]: 0.747

Compound: O=C(NC1(c2ccccc2)CC1)c1c(CN2CCC(N3CCCCC3)CC2)c(-c2cccc(C(F)(F)F)c2)nc2cc(Br)ccc12 (library stock concentration (final ~1000-fold dilution): 10 mM)
- NF-kB SEAP reporter activity ([1]; agonist: LPS (TLR4) 0.1 ug/mL): 2.58
- NF-kB SEAP reporter activity [1, 4]: 0.897
- NF-kB SEAP reporter activity [1, 5]: 0.896
- NF-kB SEAP reporter activity [1, 6]: 1.27

Compound: O=C(NC1(c2ccccc2)CC1)c1c(CN2CCC(N3CCCCC3)CC2)c(-c2cccc(C(F)(F)F)c2)nc2cc(Br)ccc12
- NF-kB SEAP reporter activity [2, 7]: 0.916
- NF-kB SEAP reporter activity [2, 8]: 1.03

Compound: O=C(c1cccc(Br)c1)N1CCC(N2CCCC2)CC1 (library stock concentration (final ~1000-fold dilution): 10 mM)
- NF-kB SEAP reporter activity ([3]; agonist: LPS (TLR4) 0.1 ug/mL): 1.39
- NF-kB SEAP reporter activity [3, 4]: 0.951
- NF-kB SEAP reporter activity [3, 5]: 1.16
- NF-kB SEAP reporter activity [3, 6]: 0.966

Compound: O=C(c1cccc(Br)c1)N1CCC(N2CCCC2)CC1
- NF-kB SEAP reporter activity [2, 10]: 1.09

Compound: CN1C(=O)C(NC(=O)c2n[nH]c(Cc3ccccc3)n2)COc2ccccc21 (stereo not given) (library stock concentration (final ~1000-fold dilution): 10 mM)
- NF-kB SEAP reporter activity ([3]; agonist: LPS (TLR4) 0.1 ug/mL): 1.01
- NF-kB SEAP reporter activity [3, 4]: 1.59
- NF-kB SEAP reporter activity [3, 5]: 1.01
- NF-kB SEAP reporter activity [3, 6]: 1.15

Compound: CN1C(=O)C(NC(=O)c2n[nH]c(Cc3ccccc3)n2)COc2ccccc21 (stereo not given)
- NF-kB SEAP reporter activity [2, 9]: 1.3
- NF-kB SEAP reporter activity [2, 10]: 0.971

Compound: CN(C/C=C/C#CC(C)(C)C)Cc1cccc2ccccc12.Cl (library stock concentration (final ~1000-fold dilution): 10 mM)
- NF-kB SEAP reporter activity ([3]; agonist: LPS (TLR4) 0.1 ug/mL): 3.51
- NF-kB SEAP reporter activity [3, 4]: 0.849
- NF-kB SEAP reporter activity [3, 5]: 0.948
- NF-kB SEAP reporter activity [3, 6]: 1.3

Compound: CN(C/C=C/C#CC(C)(C)C)Cc1cccc2ccccc12 (library stock concentration (final ~1000-fold dilution): 10 mM)
- NF-kB SEAP reporter activity ([3]; agonist: LPS (TLR4) 0.1 ug/mL): 4.26
- NF-kB SEAP reporter activity [3, 4]: 0.849
- NF-kB SEAP reporter activity [3, 5]: 0.95
- NF-kB SEAP reporter activity [3, 6]: 1.44

Compound: CN(C/C=C/C#CC(C)(C)C)Cc1cccc2ccccc12
- NF-kB SEAP reporter activity [2, 9]: 1.6
- NF-kB SEAP reporter activity [2, 10]: 2.02

Compound: CN(C/C=C/C#CC(C)(C)C)Cc1cccc2ccccc12.Cl
- NF-kB SEAP reporter activity [2, 9]: 1.56
- NF-kB SEAP reporter activity [2, 10]: 2.08

Compound: COc1cc2c(cc1OC)CN(C(=O)/C=C/c1c(-c3ccccc3)n(C)c3ncccc13)CC2.Cl (library stock concentration (final ~1000-fold dilution): 10 mM)
- NF-kB SEAP reporter activity ([3]; agonist: LPS (TLR4) 0.1 ug/mL): 1.15
- NF-kB SEAP reporter activity [3, 4]: 1.14
- NF-kB SEAP reporter activity [3, 5]: 1.15
- NF-kB SEAP reporter activity [3, 6]: 1.18

Compound: COc1cc2c(cc1OC)CN(C(=O)/C=C/c1c(-c3ccccc3)n(C)c3ncccc13)CC2.Cl
- NF-kB SEAP reporter activity [2, 9]: 1
- NF-kB SEAP reporter activity [2, 10]: 1.02

Compound: CNC1CN(c2ccc3c(=O)c(C(=O)O)cn(-c4nccs4)c3n2)CC1OC.Cl (stereo not given) (library stock concentration (final ~1000-fold dilution): 2 mM)
- NF-kB SEAP reporter activity ([3]; agonist: LPS (TLR4) 0.1 ug/mL): 1.11
- NF-kB SEAP reporter activity [3, 4]: 1.56
- NF-kB SEAP reporter activity [3, 5]: 1.32
- NF-kB SEAP reporter activity [3, 6]: 1.18

Compound: CNC1CN(c2ccc3c(=O)c(C(=O)O)cn(-c4nccs4)c3n2)CC1OC.Cl (stereo not given)
- NF-kB SEAP reporter activity [2, 11]: 1.12
- NF-kB SEAP reporter activity [2, 12]: 0.968

Compound: Br.CN(C)CCCC1(c2ccc(F)cc2)OCc2cc(C#N)ccc21 (stereo not given) (library stock concentration (final ~1000-fold dilution): 10 mM)
- NF-kB SEAP reporter activity ([3]; agonist: LPS (TLR4) 0.1 ug/mL): 1.15
- NF-kB SEAP reporter activity [3, 4]: 0.889
- NF-kB SEAP reporter activity [3, 5]: 0.786
- NF-kB SEAP reporter activity [3, 6]: 0.857

Compound: Br.CN(C)CCCC1(c2ccc(F)cc2)OCc2cc(C#N)ccc21 (stereo not given)
- NF-kB SEAP reporter activity [2, 10]: 1.01
